# Compound activity as filed in PubChem BioAssay.
# Pf growth 48h: P. falciparum growth inhibition at 48 hours (one generation) | P. falciparum luciferase growth in erythrocytes, 48 h | Potency, µM (doses to about 28.7 µM), most hits filed as inhibitors | 5.9% of 310,000 active | AID 504832
#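 Growth was read as firefly luciferase luminescence after a 48 h, 37 C, 5% CO2 exposure of compounds to reporter-bearing P. falciparum cultures (0.1% parasitemia, 2% hematocrit final) in Albumax-supplemented RPMI 1640.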
# SARS PLpro yeast: blocks SARS-CoV papain-like protease in a yeast assay; AID 485353; Potency, µM (top dose mostly 32.9 µM), hits mostly activators; 0.19% of 330,000 active; S. cerevisiae expressing SARS-CoV PLpro, growth rescue; calls by dose curve; note: nearly all actives have a fitted effect of over 55% in size
# AMA1 RON2 block: AMA1-RON2 (P. falciparum) interaction inhibition | 0.2% of 360,000 active | Potency, µM (titrated, usually from 58.2 µM), hits mostly inhibitors | AID 720542 | AlphaScreen AMA1-biotinylated RON2 peptide binding; note: nearly all actives have a fitted effect of over 45% in size
#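 AMA1 (3D7) with his tag at 25 nM final met compounds first, then biotinylated RON2 peptide at 25 nM; detection used donor plus acceptor beads, 10 µg/mL apiece, read by AlphaScreen after 30 min at room temperature.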
# HCV inh: HCV inhibition | Huh7.5.1 HCVcc-Cre infection, luciferase reporter, 44 h | Potency, µM (doses to about 41.8 µM), most hits filed as inhibitors | 3.4% of 340,000 active | AID 651820
#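 Whole-lifecycle infectious HCVcc-Cre system; cells 1,000/well, compound then virus (~0.5 moi) added 4 h after plating, 44 h culture. Luciferase read 15 sec following 15 min substrate incubation, room temp.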
# Pf growth 96h: P. falciparum growth inhibition at 96 hours | P. falciparum luciferase reporter growth, 96 h | Potency, µM (titrated, usually from 28.7 µM), most hits filed as inhibitors | 6.9% of 320,000 active | AID 504834
#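 P. falciparum expressing integrated firefly luciferase grown in erythrocytes (2% hematocrit, 0.05% parasitemia final) with compounds for 96 hours at 37 C, 5% CO2. Growth inhibition read as loss of luminescence after adding luciferase detection reagent.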
# NS1 inh: inhibitors of influenza NS1 protein function; Potency, µM (top dose mostly 46.1 µM); 0.4% of 270,000 active; calls by dose curve; note: actives are rising curves; nearly all actives have a fitted effect of over 50% in size
#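 Read-out: OD600 growth recovery of NS1-expressing budding yeast. Cells grown overnight at 30C in -URA glucose medium, washed, resuspended and diluted 1:100 in 2% galactose assay medium, pH 6.0. Same strain lacking NS1 served as positive control.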
# Numbers stand for hits; i = inactive; ? = inconclusive; nt = no result given; [ ] = another dose, or the depositor's remark. Hits are enriched below; roughly 12% of the tested compounds scored in any of these assays. Unless noted, calls come from the whole dose curve; as a rule, active = well fitted curve in the direction sought with a large enough effect; inconclusive = small, poorly fitted or top-dose-only effect, or another doubt; inactive = no such curve, though single readings can be large; an effect the other way counts as inactive or inconclusive.
SMILES,Pf growth 48h,SARS PLpro yeast,AMA1 RON2 block,HCV inh,Pf growth 96h,NS1 inh
Cc1ccccc1Cn1nc(C)c(NC(=O)c2sc3ccccc3c2Cl)c1C,?,i,i,31.6µM,?,i
Cc1[nH]c2ccccc2c1CCN(Cc1cccnc1)C(=S)NC(C)(C)C,i[0.00184 µM],i,i,i,13.1µM,i
C/C(=N\Nc1nc2ccccc2[nH]1)c1ccccn1,2.9µM,i,nt,nt,?,i
Cc1ccc2sc(C)[n+](CCO)c2c1,i,i,i,i,i,nt
O=C(c1oc2ccccc2c1CSCc1ccccc1)N1CCN(c2ncccn2)CC1,?,i,i,11.2µM,i,i
Cc1cc(Nc2cccc(F)c2)n2nc(C)nc2n1,?,i,i,i,9.3µM,i
COc1ccc(N2CCN(C(=O)c3oc4ccccc4c3C)CC2)cc1,i,i,14.1µM,?,i,nt
CN(C(=O)CSc1cc(C(=O)c2nccn2C)c2ccccc2n1)c1ccccc1,?,i,?,i,i,i
COc1ccc(C(=O)N/N=C(\c2ccccc2)c2ccccn2)cc1,2.6µM,i,i,2.8µM,3.7µM,i
CC12CCC(=O)N1C(C(=O)Nc1cccc(S(=O)(=O)N3CCCCCC3)c1)CS2 (stereo unspecified),i,i,i,?,13µM,nt
COc1cccc(-c2sc3ccc(OC)cc3c2-c2ccc(OCCN(C)C)cc2)c1,nt,i,14µM,?,nt,nt
COc1ccc(NC(=O)c2cc(-c3ccccn3)nc3ccccc23)cc1S(=O)(=O)N(C)C,?,i,i[11.6 µM],?,i,nt
CCn1c(CC(=O)Nc2ccccc2)n[nH]c1=S,i,i,i,i,i,i
CCOc1ccc(NC(=O)CCc2c(C)nn(-c3ccc(N4CCCCC4)nn3)c2C)cc1,i,i,i,i,i,i
NNC(=O)COc1ccc(F)cc1,i,i,i,i,i,i
COc1ccc([C@@H]2C[C@H]3[C@@H](CN2S(=O)(=O)c2ccccc2)C(=O)C[C@@H](c2ccc(C)cc2)N3S(=O)(=O)c2ccc(C)cc2)cc1,nt,nt,i,nt,nt,nt
CCCCN(C)C(=O)c1cc2c(s1)-c1ccccc1S(=O)(=O)C2,i,i,i,i,i,i
N=c1c2c(n(Cc3ccc(Br)cc3)c3c1CCC3)CCCC2,0.093µM,i,i,?,0.033µM,i
CC(c1ccccc1)n1cnc2ccccc21 (stereo unspecified),i,i,i,i,i,i
Cc1cc(NC(=O)c2cc(-c3ccccn3)nc3c(Cl)cccc23)no1,i,i,i,i,2.1µM,i
O=C(O)CSCC(=O)N1CCCN(c2ccc(C(F)(F)F)cn2)CC1,i,i,i,i,i,i
CC(=O)NC(C)c1nc2ccccc2n1CC(=O)NC(C)CCc1ccccc1 (stereo unspecified),i,i,i,i,?,nt
Cc1ccc(OCC(=O)NC(=S)Nc2ccc(Br)cn2)cc1C,i,i,i,i,i,i
Cc1ccc(C)c(NC(=S)NC2CC3CCC(C2)N3Cc2ccco2)c1 (stereo unspecified),?,i,i,i,11.7µM,?
O=C(NCCCN1CCCC1)c1cc2c(Cl)nc3ccccc3c2s1,?,i,i,18µM,5.9µM,nt
SMILES,Pf growth 48h,SARS PLpro yeast,AMA1 RON2 block,HCV inh,Pf growth 96h,NS1 inh
Cc1ccccc1NC(=O)c1nnn(-c2ccc3c(c2)OCCO3)c1N,i,i,i,10µM,?,i
Nc1nnn(CC(=O)N/N=C/c2ccc(Cl)cc2Cl)n1,i,i,i,i,i,i
CC(=O)NC(c1cccs1)c1cc(F)c2cccnc2c1O (stereo unspecified),2.94µM,i,nt,nt,4.65µM,nt
CCCCCCCC/C=C\CCCCCCCC(=O)O,i,i,i,i,i,i
Cc1cccnc1NC1(C(F)(F)F)N=C2SCCN2C1=O (stereo unspecified),i,i,i,i,i,nt
CCOc1cc(CNC(C)(C)CO)cc(Br)c1OCc1ccc(Cl)cc1Cl,?,i,i,2.8µM,9.3µM,i
O/N=C\c1cnc(N2CCN(c3ccccc3)CC2)s1,i,i,i,i,i,i
CCC1=[N+](CC(=O)c2ccc(C)cc2)CCn2cccc21,?,i,i,i,i,i
O=C1CC2(CCCC2)CC(=O)N1c1ccccc1,?,i,i,i,11.7µM,nt
CCS(=O)(=O)N1CCN(c2ccc(C(=O)NC34CC5CC(CC(C5)C3)C4)cc2[N+](=O)[O-])CC1,5.86µM,i,i,i,5.86µM,i
O=C(N/N=C(\c1ccccc1)c1ccccn1)c1ccccc1Cl,2.3µM,i,i,?,2.6µM,i
CCOc1ccccc1NC(=O)C(OC(=O)c1cc(C)oc1C)c1ccccc1 (stereo unspecified),13µM,i,i,i,?,i
O=C(NCCC(=O)N1CCCC1)c1ccccc1Cl,i,i,i,i,i,i
C/C(=N/NC(=O)c1ccccn1)c1ccncc1,i,i,i,i,?,i
c1ccc(-c2nc(-c3ccncc3)no2)cc1,i,nt,i,i,i,i
Cc1cc(C)c2c(c1)NC(c1cc3c(cc1Br)OCO3)C1CC=CC21 (stereo unspecified),13µM,i,?,?,i,i
COc1cccc(O)c1CN1CCC(n2nccc2NC(=O)c2ccc3c(c2)OCO3)CC1,11.7µM,?,i,i,i,i
O=S(=O)(/C=C/c1ccccc1)NCc1ccccc1Cl,i,i,i,?,i,i
CCSc1nc2ccccc2n1CC(N)=O,i,i,i,i,nt,i
O=C(Nc1cnn(Cc2c(Cl)cccc2Cl)c1)c1ccc([N+](=O)[O-])cc1,?,i,i,?,13.1µM,i
CC1=C(CCN2CCN(C3CCCC3)C(CCO)C2)C(C)(C)CCC1 (stereo unspecified),?,i,i,?,i,i
CCCn1c(SCC(=O)N2CCCC2)nc2c1c(=O)n(C)c(=O)n2C,i,i,i,i,1.2µM,i
O=c1nc(N/N=C/c2c[nH]c3ccccc23)cn[nH]1,i,i,i,i,0.41µM,i
CN1c2ccccc2-c2nc3ccccc3n2C1c1ccncc1 (stereo unspecified),?,i,i,i,?,i
C/C=C/COC(=O)c1[nH]c2c(c1C)C(=O)CC(c1ccco1)C2 (stereo unspecified),1.47µM,i,i,?,i,i
CCn1c(C)nc2cc(C(=O)N3N=C(CCOC)CC3(O)C(F)(F)F)ccc21 (stereo unspecified),i,i,i,i,?,i
CCOc1ccc(NC(=O)c2cc3ccccc3cc2OC)cc1,i,i,i,10µM,i,i
COc1ccc(Nc2nc3ccccc3n3cnnc23)cc1,i,i,i,20µM,nt,i
COc1ccc2cc1Oc1ccc(cc1)C[C@H]1c3cc(c(OC)cc3CCN1C)Oc1c(OC)c(OC)cc3c1[C@@H](C2)N(C)CC3,2.33µM,i,i,?,1.47µM,i
